Assay [1] is described as follows: NCI Yeast Anticancer Drug Screen. Data for the rad50 strain (AID 155).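 Further: 0% = growth of vehicle-only cultures of the same strain.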 The following applies: S. cerevisiae rad50 strain growth inhibition, stronger effect = higher value. In outline: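 DNA repair mutant yeast, compound exposure, growth read-out; inhibition is taken relative to vehicle.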
Assay [2] is described as follows: NCI Yeast Anticancer Drug Screen. Data for the mec2-1 strain (AID 157). Particulars: S. cerevisiae mec2-1 strain, stronger effect = higher value. In a few lines: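 Cells of the genetically defined mec2-1 yeast strain are incubated with test compound. Inhibition of growth is calculated against vehicle-treated controls.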
The nature of assay [3]: NCI Yeast Anticancer Drug Screen. Data for the sgs1 mgt1 strain (AID 161).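 Further: 0% = growth of cultures given vehicle only.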 Particulars: S. cerevisiae sgs1 mgt1 strain, stronger effect = higher value. In outline:
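Test agents were incubated with a DNA-repair-mutant yeast strain. Growth was then read and compared against vehicle-treated controls.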

Assay [4] can be described thus: NCI Yeast Anticancer Drug Screen. Data for the cln2 rad14 strain (AID 165).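 Further: 0% = growth equal to vehicle treated cultures.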 Particulars: S. cerevisiae cln2 rad14 strain, stronger effect = higher value. In a few lines:
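The screen exposed genetically defined yeast (cln2 rad14) to test compounds and scored growth inhibition relative to vehicle-treated controls.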

Assay [5] is described as follows: NCI Yeast Anticancer Drug Screen. Data for the bub3 strain (AID 167). Particulars: S. cerevisiae bub3 mutant strain, stronger effect = higher value. In a few lines:
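In this screen, a yeast mutant lacking normal mitotic checkpoint function is challenged with compound. Relative growth versus vehicle gives the inhibition value.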

The nature of assay [6]: NCI Yeast Anticancer Drug Screen. Data for the mlh1 rad18 strain (AID 175). Particulars: S. cerevisiae mlh1 rad18 strain growth inhibition, stronger effect = higher value. In a few lines:
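Compound-treated yeast growth, normalised to vehicle controls. Strain bears defined DNA repair mutations.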

Where [7] appears, read: at 5.0 µM (retest, dose inferred, filed as 0.5).
Setting [8] is: at 50.0 µM (retest, dose inferred, filed as 5.0).

The panel holds about 79,000 compounds, 15% with a hit somewhere; the sample as a whole holds those more often. Unmarked numbers belong to inactive results. Calls of active or inactive are those of the source. No stated cut-off is given here; in the data, active means growth inhibition above about 70%; inactive means the rest.

Turning to `c1ccc(CC[n+]2csc3ccccc32)cc1`, the growth inhibition in assay [1] (setting [7]) was -2%; in assay [1] (setting [8]) it was 73% (active); in assay [1] (at 50.0 µM) it was 57%; in assay [2] (setting [7]) it was 0%; in assay [2] (setting [8]), 84% (active); in assay [2] (at 50.0 µM) it was 50.5%. Besides, the growth inhibition in assay [3] (setting [7]) is -2%; in assay [3] (setting [8]), 81% (active); in assay [3] (at 50.0 µM) it was 36.3%; in assay [4] (setting [7]), -8%; in assay [4] (setting [8]), 35%; in assay [4] (at 50.0 µM) it was 31.8%. Moreover, the growth inhibition in assay [5] (setting [7]) was 0%; in assay [5] (setting [8]), 90% (active); in assay [5] (at 50.0 µM) it was 63.8%; in assay [6] (setting [7]), -2%; in assay [6] (setting [8]), 83% (active); in assay [6] (at 50.0 µM), 54.6%.

In the case of `CCN(CC)CCC(=O)c1ccc2c3c(n(C)c2c1)CCCC3`, the growth inhibition in assay [1] (setting [7]) was 0%; in assay [1] (setting [8]) it was 9%; in assay [1] (at 50.0 µM) it was 95.8% (active); in assay [2] (setting [7]), 0%; in assay [2] (setting [8]), 9%; in assay [2] (at 50.0 µM) it was 25.2%. Besides, the growth inhibition in assay [3] (setting [7]) was -4%; in assay [3] (setting [8]) it was 26%; in assay [3] (at 50.0 µM) it was 83.8% (active); in assay [4] (setting [7]), -5%; in assay [4] (setting [8]), 22%; in assay [4] (at 50.0 µM), 5.85%. For the same compound, the growth inhibition in assay [5] (setting [7]) was -5%; in assay [5] (setting [8]), 42%; in assay [5] (at 50.0 µM), 96.3% (active); in assay [6] (setting [7]) it was 3%; in assay [6] (setting [8]), 21%; in assay [6] (at 50.0 µM), 78.7% (active).

For the compound `CSC(=S)NN=C(c1ccccc1)c1ccccc1`, the growth inhibition was 9% in assay [1] (setting [7]); 97% (active) in assay [1] (setting [8]); 55.6% in assay [1] (at 50.0 µM); 13% in assay [2] (setting [7]); 99% (active) in assay [2] (setting [8]); 39.4% in assay [2] (at 50.0 µM). The growth inhibition in assay [3] (setting [7]) is 18%; in assay [3] (setting [8]) it was 99% (active); in assay [3] (at 50.0 µM), 69.8%; in assay [4] (setting [7]), 7%; in assay [4] (setting [8]), 91% (active); in assay [4] (at 50.0 µM) it was 53.9%. In addition, the growth inhibition in assay [5] (setting [7]) was 0%; in assay [5] (setting [8]), 98% (active); in assay [5] (at 50.0 µM), 86.2% (active); in assay [6] (setting [7]), 16%; in assay [6] (setting [8]), 99% (active); in assay [6] (at 50.0 µM) it was 81.8% (active).

Regarding `COC(=O)C1(C)CC2C(C)(CCC3(C)C4=CC=C5C(=CC(=O)C(O)=C5C)C4(C)CCC23C)CC1O` (stereo not given), the growth inhibition in assay [1] (setting [7]) was 44%; in assay [1] (setting [8]), 98% (active); in assay [1] (at 50.0 µM), 85.8% (active); in assay [2] (setting [7]) it was 44%; in assay [2] (setting [8]) it was 98% (active); in assay [2] (at 50.0 µM), 87.9% (active). Further, the growth inhibition in assay [3] (setting [7]) is 48%; in assay [3] (setting [8]) it was 98% (active); in assay [3] (at 50.0 µM) it was 90.3% (active); in assay [4] (setting [7]), 51%; in assay [4] (setting [8]), 97% (active); in assay [4] (at 50.0 µM), 88% (active). Moreover, the growth inhibition is 75% (active) in assay [5] (setting [7]); 98% (active) in assay [5] (setting [8]); 87.3% (active) in assay [5] (at 50.0 µM); 50% in assay [6] (setting [7]); 96% (active) in assay [6] (setting [8]); 85.8% (active) in assay [6] (at 50.0 µM).

In the case of `Cc1nn(C)c2ccc3ccccc3c(=O)c12`, the growth inhibition is 9% in assay [1] (setting [7]); 66% in assay [1] (setting [8]); 88.5% (active) in assay [1] (at 50.0 µM); -1% in assay [2] (setting [7]); 44% in assay [2] (setting [8]); 45% in assay [2] (at 50.0 µM). Further, the growth inhibition in assay [3] (setting [7]) is 2%; in assay [3] (setting [8]), 50%; in assay [3] (at 50.0 µM) it was 42.6%; in assay [4] (setting [7]), 18%; in assay [4] (setting [8]), 47%; in assay [4] (at 50.0 µM), 29.4%. In addition, the growth inhibition is -6% in assay [5] (setting [7]); 26% in assay [5] (setting [8]); 32.6% in assay [5] (at 50.0 µM); 11% in assay [6] (setting [7]); 81% (active) in assay [6] (setting [8]); 76% (active) in assay [6] (at 50.0 µM).

Regarding `Oc1cc(Br)cc2cc(Br)cnc12`, the growth inhibition in assay [1] (setting [7]) was 92% (active); in assay [1] (setting [8]), 98% (active); in assay [1] (at 50.0 µM), 84.4% (active); in assay [2] (setting [7]) it was 89% (active); in assay [2] (setting [8]), 98% (active); in assay [2] (at 50.0 µM) it was 89.5% (active). Besides, the growth inhibition in assay [3] (setting [7]) is 95% (active); in assay [3] (setting [8]), 98% (active); in assay [3] (at 50.0 µM), 80.5% (active); in assay [4] (setting [7]), 96% (active); in assay [4] (setting [8]), 96% (active); in assay [4] (at 50.0 µM), 84.8% (active). Further, the growth inhibition in assay [5] (setting [7]) is 92% (active); in assay [5] (setting [8]), 97% (active); in assay [5] (at 50.0 µM) it was 85.5% (active); in assay [6] (setting [7]) it was 96% (active); in assay [6] (setting [8]), 98% (active); in assay [6] (at 50.0 µM), 78.3% (active).

For the compound `Cc1ccccc1NC(=O)CSC(N)=O`, the growth inhibition in assay [1] (setting [7]) was 2%; in assay [1] (setting [8]), 26%; in assay [1] (at 50.0 µM), 82.1% (active); in assay [2] (setting [7]), -1%; in assay [2] (setting [8]), 34%; in assay [2] (at 50.0 µM), 60.4%. Further, the growth inhibition was 1% in assay [3] (setting [7]); 36% in assay [3] (setting [8]); 91.8% (active) in assay [3] (at 50.0 µM); 5% in assay [4] (setting [7]); 6% in assay [4] (setting [8]); 55% in assay [4] (at 50.0 µM). The growth inhibition in assay [5] (setting [7]) is 1%; in assay [5] (setting [8]), 66%; in assay [5] (at 50.0 µM), 87.3% (active); in assay [6] (setting [7]) it was 0%; in assay [6] (setting [8]) it was 29%; in assay [6] (at 50.0 µM), 83% (active).

On to `CCCC(C(=O)OCCNC1CCCCC1)c1ccccc1` (stereo not given), for which the growth inhibition in assay [1] (setting [7]) is 2%; in assay [1] (setting [8]), 18%; in assay [1] (at 50.0 µM), 71.3% (active); in assay [2] (setting [7]), -13%; in assay [2] (setting [8]), 14%; in assay [2] (at 50.0 µM), 11.9%. For the same compound, the growth inhibition in assay [3] (setting [7]) is 0%; in assay [3] (setting [8]), 37%; in assay [3] (at 50.0 µM), 63.3%; in assay [4] (setting [7]), -38%; in assay [4] (setting [8]), 47%; in assay [4] (at 50.0 µM), 35.1%. The growth inhibition in assay [5] (setting [7]) is -4%; in assay [5] (setting [8]), 69%; in assay [5] (at 50.0 µM), 28.5%; in assay [6] (setting [7]), 2%; in assay [6] (setting [8]), 18%; in assay [6] (at 50.0 µM), 55.2%.

As for `COc1ccc(N=Nc2ccc(O)cc2)cc1`, the growth inhibition is 7% in assay [1] (setting [7]); 40% in assay [1] (setting [8]); 96.5% (active) in assay [1] (at 50.0 µM); -5% in assay [2] (setting [7]); 62% in assay [2] (setting [8]); 96% (active) in assay [2] (at 50.0 µM). In addition, the growth inhibition was 2% in assay [3] (setting [7]); 16% in assay [3] (setting [8]); 97.5% (active) in assay [3] (at 50.0 µM); 7% in assay [4] (setting [7]); 59% in assay [4] (setting [8]); 92% (active) in assay [4] (at 50.0 µM). Moreover, the growth inhibition in assay [5] (setting [7]) is -22%; in assay [5] (setting [8]), 88% (active); in assay [5] (at 50.0 µM), 96.4% (active); in assay [6] (setting [7]), 8%; in assay [6] (setting [8]), 65%; in assay [6] (at 50.0 µM) it was 97% (active).

As for `S=C(SSSSC(=S)N1CCCCC1)N1CCCCC1`, the growth inhibition in assay [1] (setting [7]) was 45%; in assay [1] (setting [8]), 92% (active); in assay [1] (at 50.0 µM), 66.8%; in assay [2] (setting [7]), 39%; in assay [2] (setting [8]), 95% (active); in assay [2] (at 50.0 µM) it was 19.9%. In addition, the growth inhibition in assay [3] (setting [7]) was 39%; in assay [3] (setting [8]), 96% (active); in assay [3] (at 50.0 µM), 43.1%; in assay [4] (setting [7]), 39%; in assay [4] (setting [8]), 94% (active); in assay [4] (at 50.0 µM), 9.35%. Moreover, the growth inhibition in assay [5] (setting [7]) is 40%; in assay [5] (setting [8]) it was 95% (active); in assay [5] (at 50.0 µM), 73.5% (active); in assay [6] (setting [7]) it was 57%; in assay [6] (setting [8]), 93% (active); in assay [6] (at 50.0 µM), 81% (active).

(Values after PubChem BioAssay (NCI).)
